According to the supplement of paper PMC9135407:
Counter-ions that a name gives are not always drawn.

test system: primary human hepatic stellate cells (donor 1); assay: ACTA2 mRNA fold change vs DMSO (normalised to PSMB2); higher = more ACTA2 expression; conditions: 48 h
Description: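 Secondary qRT-PCR screen in primary human HSCs (donor 1), 384-well plates, with compounds dispensed in quadruplicate and incubated for 48 h. Cells-to-CT lysates were used for multiplexed TaqMan qPCR of ACTA2 or COL1A1 with PSMB2 as reference. Fold changes versus DMSO come from a linear model (Ct_gene ~ Ct_PSMB2 + plate + chemical). A hit is defined as COL1A1 and ACTA2 FC <0.5 (FDR <0.05) with PSMB2 between 0.2 and 2.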

Compound | ACTA2 mRNA fold change
CC1=NCCc2c1[nH]c1cc(O)ccc21 [Harmalol hydrochloride dihydrate] (24.4333 µM) | 0.546
CCCCCCCCCCCCCC(=O)O[C@@H]1[C@@H](C)[C@@]2(O)[C@@H](C=C(CO)C[C@]3(O)C(=O)C(C)=C[C@@H]23)[C@@H]2C(C)(C)[C@]12OC(C)=O [Phorbol 12-myristate 13-acetate] (27.0333 µM) | 0.624
O=C1C2CCN(CC2)C1(CO)CO (90 µM) | 0.152
CCN1CCN(C(=O)Cc2ccc(Nc3ncc(F)c(Nc4ccc(C(=O)Nc5ccccc5Cl)cc4)n3)cc2)CC1 [Aurora A Inhibitor I] (33.3333 µM) | 0.131
CN(C(=O)Cc1ccc(Cl)c(Cl)c1)[C@H](CN1CCCC1)c1ccccc1 [ICI-199,441 hydrochloride] (33.3333 µM) | 0.0655
O=C1/C(=C/c2ccccc2)C[C@@]2(O)[C@H]3Cc4ccc(O)c5c4[C@@]2(CCN3CC2CC2)[C@H]1O5 [BNTX maleate] (33.3333 µM) | 0.275
CC[C@H]1CN2CCc3cc(OC)c(OC)cc3[C@@H]2C[C@@H]1C[C@H]1NCCc2cc(OC)c(OC)cc21 [Emetine] (12.0333 µM) | 0.0996
O=[N+]([O-])/C=C/c1ccc2c(c1)OCO2 (3.7 µM) | 0.905
C[C@]12CC[C@H](O)C[C@H]1CC[C@@H]1[C@@H]2CC[C@]2(C)[C@@H](C3=CC(=O)OC3)CC[C@]12O [Digitoxigenin] (33.3333 µM) | 0.0171
Fc1cc(F)c2c(c1)[C@H]1C=CC[C@H]1C(c1cccnc1)N2 (some centres not stated) [Golgicide A] (33.3333 µM) | 0.00835
CC1=C(O)C(=O)C=C2C1=CC=C1[C@@]2(C)CC[C@@]2(C)[C@@H]3C[C@](C)(C(=O)O)CC[C@]3(C)CC[C@]12C [Celastrol] (3.33333 µM) | 0.524
C[C@H](N)Cn1ccc2cc(F)c(Cl)cc21 [Ro 60-0175 fumarate] (33.3333 µM) | 0.532
C[C@@H]1O[C@@H](O[C@H]2C[C@@H](O)[C@]3(CO)[C@H]4[C@H](O)C[C@]5(C)[C@@H](C6=CC(=O)OC6)CC[C@]5(O)[C@@H]4CC[C@]3(O)C2)[C@H](O)[C@H](O)[C@H]1O [Ouabain] (33.3333 µM) | 0.0189
CCN(CC)CCO[C@H]1CC[C@@]2(C)C(=CC[C@@H]3[C@@H]2CC[C@]2(C)C(=O)CC[C@@H]32)C1 (33.3333 µM) | 0.123
CN[C@@H]1C[C@H]2O[C@@](C)([C@@H]1OC)n1c3ccccc3c3c4c(c5c6ccccc6n2c5c31)C(=O)NC4 [staurosporine] (35.6667 µM) | 0.667
CC(C(=O)OC1CC2CCC(C1)N2C)c1ccc(Br)cc1 (configuration not stated) [PG-9 maleate] (33.3333 µM) | 0.404
CC1=C(CC/C(C)=C/CCC2=CC[C@H](C3=CC(=O)O[C@H]3O)O[C@H]2O)C(C)(C)CCC1 [Manoalide] (40 µM) | 0.0669
COc1ccc2c(c[n+](C)c3c4cc5c(cc4ccc23)OCO5)c1OC (6.66667 µM) | 0.0494
CO[C@H]1CC[C@@H](O[C@H]2C[C@H]([C@]3(C)CC[C@]4(C[C@H](O)[C@@H](C)[C@@H]([C@@H](C)/C=C(\C)C(=O)[C@H](C)C[C@H](C)C(=O)O)O4)O3)O[C@]3(O[C@@H]([C@H]4O[C@@](O)(CO)[C@H](C)C[C@@H]4C)C[C@@H]3C)[C@@H]2C)O[C@@H]1C [Nanchangmycin] (11.1 µM) | 0.0291
CN1[C@@H]2CC[C@H]1C[C@@H](OC(c1ccc(F)cc1)c1ccc(F)cc1)C2 [3 α-Bis-(4-fluorophenyl) methoxytropane hydrochloride] (33.3333 µM) | 0.094
COc1ccc2[nH]cc(C3=CCNCC3)c2c1 (33.3333 µM) | 3.02
O=c1[nH]c2ccccc2n1C1CCN(CCCC(c2ccc(F)cc2)c2ccc(F)cc2)CC1 [Pimozide] (33.3333 µM) | 0.0136
